In PubChem BioAssay AID435019 (Southern Research Specialized Biocontainment Screening …, 2010):
Screen size: about 2,300 compounds; about 1,200 (52%) were called active. The set was probably picked from earlier hits. Some of the results follow. Results with a measured potency or affinity are listed apart. A number with no mark means an inactive call. How the calls were made is not given here.

test: mammalian cell cytotoxicity, dose response, cytotoxicity control for M. tuberculosis inhibitor project (AID 435019); settings: cytotoxicity counter-screen; series mostly up to 40 µM; viability: at the top concentration;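 further: 0% = background wells and 100% = vehicle-treated cells; lower values mean fewer viable cells so more cytotoxicity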

| SMILES | viability |
| --- | --- |
| CCc1ccc(N=Nc2ccc(O)c3[nH]cnc23)cc1 | 82.3% |
| C=CCOc1ccc(/C=C/C(=O)OCC(=O)NCC2CCCO2)cc1 (stereo not drawn) | 95.9% |
| CCCCOC(=O)CCN1C(=O)/C(=C2\SC(=S)N(CCC(=O)OCCCC)C2=O)SC1=S | 80.7% |
| Cc1ccc(NC(=O)Cn2ccsc2=N)c([N+](=O)[O-])c1 | 101% |
| COc1ccc(-c2nc(C#N)c(N3CCc4ccccc4C3)o2)cc1OC | 81.8% |
| c1ccc(C2[C@H]3CN(CC4CCCCC4)[C@H](c4ccccc4)C34CC2(c2cccnc2)C4)cc1 (stereo partly drawn) | 93.8% |
| COc1ccc(NC(C#N)c2ccc(OC)cc2)cc1 (stereo not drawn) | 96.6% |
| O=[N+]([O-])c1c(C(Cl)Cl)nn(-c2ccc(Cl)cc2)c1N1CCCCC1 | 84.8% |
| O=C(COc1cccc(Oc2ccccc2)c1)Nc1ncccn1 | 93.8% |
| C/C(=N\NC(=S)Nc1cccc(C)c1)c1cccc(N)c1 | 91% |
| O=C(COc1ccccc1)NNc1nc2ccccc2s1 | 99% |
| O=C(NC(=S)Nc1cccc2cccnc12)c1ccccc1 | 100% |
| COc1ccc(Oc2ccc(N/C=C/C(=O)C(C)(C)C)cc2)cc1 | 90.7% |
| O=c1c2c(-c3ccccc3)csc2ncn1/N=C/c1ccc(O)c([N+](=O)[O-])c1 | 88.3% |
| CCOc1ccc(NC(=S)Nc2ccc(C)c([N+](=O)[O-])c2)cc1 | 90.6% |
| Cc1cc(C)n2nc(N)c(N=Nc3ccccc3)c2n1 | 95.7% |
| Cc1ccccc1-n1c(O)c(C=Nc2ccc3c(c2)OCO3)c(=O)[nH]c1=O | 104% |
| S=c1[nH]c2ccc3ccccc3c2[nH]1 | 86.2% |
| Cc1ncsc1CCOC(=O)c1ccc([N+](=O)[O-])cc1 | 94.8% |
| CC1CN(C(=S)SCC(=O)c2ccc([N+](=O)[O-])cc2)CC(C)O1 (stereo not drawn) | 93.9% |
| O=C(c1ccc(CNc2c(N3CCCC3)c(=O)c2=O)cc1)N1CC=C(c2ccccc2)CC1 | 91.6% |
| O=c1oc(-c2cccs2)nc2c1cnn2-c1ccccc1 | 97.4% |
| Cc1nc2ccc(NC(=O)N(C(C)C)C(C)C)cc2s1 | 93.6% |

| SMILES | viability |
| --- | --- |
| CCN1c2ccccc2N(C)C1(C)c1ccccc1 (stereo not drawn) | 94.9% |
| COC(=O)CSc1ncnc2c1sc1nc3c(cc12)COC(C)(C)C3 | 82.5% |
| Cc1ccc(NC(=O)COC(=O)C(NS(=O)(=O)c2ccc(Cl)cc2)C(C)O)cc1C (stereo not drawn) | 86.8% |
| Fc1ccc(N/N=C2/CC(c3ccccc3)Oc3ccccc32)c(F)c1 (stereo not drawn) | 97.5% |
| CCCCc1cc(=O)oc2cc(O)ccc12 | 86.2% |
| CCCCN1C(=N)N([C@@H](CCC)CN2CCC[C@H]2CN2C(N)=NC[C@@H]2Cc2ccccc2)C[C@H]1Cc1ccccc1 | 92.3% |
| O=C(CNC(=O)c1ccc(Cl)cc1)c1ccc(Cl)cc1 | 87.5% |
| CCOC(=O)COc1cc(O)c2c(=O)cc(-c3ccccc3)oc2c1 | 102% |
| CC(=O)/C=C(\C)Nc1ccccc1O | 84.8% |
| N#Cc1nccnc1S(=O)(=O)c1cccs1 | 99.3% |
| CCOC(=O)C(=NC1CCS(=O)(=O)C1)NNc1ccc(Br)cc1 (stereo not drawn) | 99.3% |
| O=C(C[n+]1ccc(C(=O)c2ccccc2)cc1)Nc1ccc(C(F)(F)F)cc1 | 104% |
| C/C(=N\NC(N)=S)c1ccc(Cl)s1 | 88.2% |
| O=C(C/C=N\OCc1ccc([N+](=O)[O-])cc1)Nc1ccc(F)cc1F | 96.9% |
| O=C(NNc1ccc([N+](=O)[O-])cc1)c1ccco1 | 101% |
| CC1=C(C)C(=O)C(CCCCC#CCCCC#CCO)=C(C)C1=O | 84.5% |
| CC1CCCCC1NC(=O)c1ccc2c(c1)[nH]c(=O)n2C1CCCC1 (stereo not drawn) | 94.4% |
| CCCCOC(=O)CSc1nnc(-c2ccc(Cl)cc2Cl)o1 | 95.3% |
| COc1ccc(N=Cc2c(O)cc(C)oc2=O)cc1 | 92.7% |
| COc1ccc(-c2cc(O)cc(O)c2)cc1 | 84.8% |
| Cn1c(N)c(C(=O)COC(=O)c2ccc([N+](=O)[O-])o2)c(=O)n(C)c1=O | 87.2% |
| CSc1cccc(N=C2C(=O)Nc3ccccc32)c1 | 92.1% |
| Fc1ccc(-c2nnc(CSc3nnc(-c4cccs4)o3)o2)cc1 | 95.8% |

| SMILES | viability |
| --- | --- |
| Cc1ccc(Nc2nc(CSc3nnc(-c4cccs4)o3)cs2)cc1 | 86.8% |
| CCCNC(=S)Nc1ccc(Nc2ccccc2)cc1 | 83% |
| COc1ccc(NC(=O)CN(C)CC(=O)Nc2sc3c(c2C(N)=O)CCC3)cc1 | 90.6% |
| CCOC(=O)N1CCN(C(=O)CSc2nnc(-c3ccc(Cl)s3)o2)CC1 | 95.8% |
| CC1(C)CC(=O)C2=C(C1)OC(N)=C([N+](=O)[O-])C2c1ccc(C#N)s1 (stereo not drawn) | 84.6% [at 20 µM] |
| Clc1ccc(CSc2ncn[nH]2)cc1 | 88.4% |
| Nc1ccc(OCc2ccco2)cc1 | 89.3% |
| CCCn1nc(C(=O)NNC(=O)c2ccc(C)c(C)c2)c2ccccc2c1=O | 99.7% |
| CCOC(=O)c1ccc(NC(=O)CSc2ccc(-c3cccnc3)nn2)cc1 | 98.3% |
| CCOC(=O)c1ccc(NC(=O)CCc2nc(-c3ccc(Cl)cc3)no2)cc1 | 92.1% |
| COc1cccc(/C=C/c2nc(C#N)c(NCC(C)C)o2)c1 | 95.4% |
| O=C(CCc1c[nH]c2ccccc12)N1CCN(S(=O)(=O)c2ccccc2)CC1 | 87.8% |
| CN(C)CCCN(C(=O)c1ccc([N+](=O)[O-])s1)c1nc2cc3c(cc2s1)OCCO3 | 86.4% |
| Cc1ccc(-n2nnc3c(=O)oc4ccccc4c32)cc1 | 98.7% |
| Oc1cccc(-c2nc3ccccc3s2)c1 | 92.2% |
| Cc1nc2sccn2c(=O)c1CCN1CCC(=C(c2ccccc2)c2ccc(F)cc2)CC1 | 89.2% |
| Nc1c(C(=O)NC2CCCCC2)nsc1C(=O)OCC(=O)NC1CCCCC1 | 94% |
| O=c1[nH]c(=O)n(C2CCCO2)cc1F (stereo not drawn) | 94.6% |
| NN/C(=C\[N+](=O)[O-])Nc1ccc(Cl)cc1 | 87.6% |
| Cc1ccc(CN2CCN(/N=C/c3ccc(Cl)c([N+](=O)[O-])c3)CC2)cc1 | 82.9% |
| CSc1ccc(CNC(=O)C2Cc3cc(S(=O)(=O)N4CCCCC4)ccc3N2C(C)=O)cc1 (stereo not drawn) | 90% |
| CC(C)CS(=O)(=O)C1=NN2C(=N)/C(=C\c3ccc(OC(=O)c4ccco4)cc3)C(=O)N=C2S1 | 88.1% |
| CCCOC(=O)c1ccc(-c2ccc(C=O)o2)cc1 | 87.9% |

| SMILES | viability |
| --- | --- |
| COC(=O)CC(=O)N1CCN(c2ccc(Cl)c(Cl)c2)CC1 | 86.9% |
| O/N=C/c1cn(-c2ccc(Cl)cc2)nn1 | 98% |
| CSCCOC(=O)COc1ccc(/C=N/NC(=O)c2c(Cl)cnn2C)cc1 | 102% |
| O=C1CCC(=O)N1CNc1ccc(Oc2ccccc2)cc1 | 88.9% |
| O/N=C/c1ccc2ccccc2c1 | 90.8% |
| Nc1cc(C(=O)OCC(=O)NNC(=O)c2cccs2)ccc1Cl | 96.5% |
| CCCNc1nc(-c2cc(C(=O)Nc3ccccc3)on2)cc(C(C)C)n1 | 90.3% |
| CO/N=C(\Cn1ncc(N2CCCC2)c(Cl)c1=O)c1ccc(Cl)cc1 | 87.1% |
| O=C(COc1cc(O)c2c(=O)c3ccccc3oc2c1)OCc1ccccc1 | 101% |
| C=CCC1(CC=C)CCCN1C(=O)c1cc(COc2ccc(-n3cncn3)cc2)on1 | 64.9% |
| O=[N+]([O-])c1ccc(-c2csc(NN=C3CCCC3)n2)cc1 | 96.1% |
| Cn1nc(C(F)(F)F)c2cc(NC(=O)OCC(C)(C)C)sc21 | 90.9% |
| CCCCCCN=C1CC(C)(C)CC(=O)/C1=C(/O)CCC | 83.1% |
| S=C(NCCc1ccccc1)NN=C1CCCCCC1 | 94.1% |
| Cc1occc1-c1nnc(SCC(=O)NCCc2ccccc2)o1 | 91.9% |
| O=S(Cc1ccc(Br)cc1)Cc1nnc(SCc2ccc(Cl)cc2)n1-c1ccccc1 (stereo not drawn) | 53.3% |
| COC(OC)c1ccnc(-c2ccc(OC(=O)c3cccs3)cc2)n1 | 92.7% |
| O=C(COC(=O)c1cccs1)c1ccccc1 | 101% |
| CCOC(=O)c1ccc(OC(=O)CCCCCN=C(N)N)cc1 | 94.7% |
| CC1(C)CC(=O)c2c(O)cc(OCc3ccc(Br)cc3)cc2O1 | 82.1% |
| CCOc1ccc(NC(=O)CCc2nnc3ccc(N4CCC(C)CC4)nn23)cc1 | 89% |
| Cc1ccc(C(C)C)c(OCC(=O)OCc2c(C)noc2C)c1 | 95.7% |
| Cc1ccc(Nc2nc(N)nc(CN3CCc4ccccc4C3)n2)cc1 | 82.5% |

| SMILES | viability |
| --- | --- |
| Cc1ccccc1Nc1nc(N)nc(COC(=O)c2ccc([N+](=O)[O-])o2)n1 | 91.6% |
| CCOC(=O)CN(C#N)c1nc(N(C)C)nc(N(C)C)n1 | 98.9% |
| CN(C)N=Nc1nc[nH]c1C(N)=O | 99.6% |
| CCNc1nc(NCC)n2c(SC(C(=O)Nc3cc(C)ccc3C)c3ccccc3)nnc2n1 (stereo not drawn) | 87.6% |
| Cn1cc(/C=C2\C(=O)NC(=O)N(c3ccccc3)C2=O)c2ccccc21 | 95.5% |
| CC(C)Cn1c(N2CCN(C(=O)/C=C/c3ccccc3)CC2)nc2ccccc21 | 92.8% |
| CC(C)(Oc1ccc(Cl)cc1)C(=O)OCC(=O)N1CCN(c2ccccc2)CC1 | 89.3% |
| CCN(CC)C(=O)Oc1ccc2c(=O)c(-c3ccc(OC)cc3)coc2c1 | 81.8% |
| CN(C)C(=O)C1C2NC(=S)N(c3ccc(Cl)cc3)C1(C)Oc1ccc(Cl)cc12 (stereo not drawn) | 93.5% |
| COc1cc(NC(=O)C/C(C)=N/NC(=O)c2ccccn2)c(OC)cc1Cl | 91.8% |
| O=c1oc2cc(O)ccc2c2ccccc12 | 93.3% |
| Cc1ccc(-c2ccc(/C=N/c3ncn[nH]3)o2)cc1Cl | 94.2% |
| C=C(C)C1CC=C(C)/C(=N/NC(=O)CNc2ccc(OCC)cc2)C1 (stereo not drawn) | 97.4% |
| O=C(c1ccc(C#Cc2ccccc2)o1)N1CCN(c2ccccn2)CC1 | 95.5% |
| CCCOC(=O)CSc1nc(N2CCOCC2)c2c(c1C#N)CC(C)(C)OC2 | 88.7% |
| O=C(Oc1ccc(-c2cn3c(n2)SCC3)cc1)c1ccccc1 | 91.9% |
| CC(=Nc1ccc(C)c(C)c1)C1=C(O)CSC1=O | 103% |
| Oc1ccccc1C=NC1=NN(c2cccc(C(F)(F)F)c2)CC1 | 94% |
| O=C(O)c1ccccc1C(=O)NNc1ccc(Cl)cc1Cl | 102% |
| Cc1nn(C(C)(C)C)c(NC(=O)c2ccc(Cl)cc2Cl)c1Br | 98.6% |
| O=C(C[n+]1cc(-c2ccc(Cl)cc2)n2c1CCC2)Nc1nc(-c2ccccc2)cs1 | 102% |
